# Test results reported in the supplement of paper PMC4466140.
# Assays:
# Experiment in all cases: SPOT peptide array binding signal intensity (averaged, normalized) (arbitrary units (background-subtracted, floor 0; scale differs between SH3 domains)); higher = stronger binding of the SH3 domain to the peptide
# AgAbp1 = target: AgAbp1
# Summary of the method: (§1)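 SH3 domains from four yeast species were expressed as GST fusions in E. coli BL21(DE3) and purified on glutathione Sepharose. Each was incubated at 10 μg/ml overnight at 4°C in TBS-based blocking buffer on cellulose membranes bearing synthetic 15-mer peptides, in which serines replaced cysteines. Bound protein was detected with anti-GST antibody, an HRP anti-mouse secondary and luminol, then imaged and quantified with Genespotter. The binding signal is the normalized, background-subtracted spot intensity averaged over replicates, in arbitrary units that are not the same from one domain to another.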
# AgBbc1 = target: AgBbc1
# Summary of the method: as §1
# AgBem1-D1 = target: AgBem1-D1
# Summary of the method: as §1
# AgBzz1-D1 = target: AgBzz1-D1
# Summary of the method: as §1
# AgBzz1-D2 = target: AgBzz1-D2
# Summary of the method: as §1
# AgCyk3 = target: AgCyk3
# Summary of the method: as §1
# AgFus1 = target: AgFus1
# Summary of the method: as §1
# AgHof1 = target: AgHof1
# Summary of the method: as §1
# AgHse1 = target: AgHse1
# Summary of the method: as §1
# AgLsb1 = target: AgLsb1
# Summary of the method: as §1
# AgLsb4 = target: AgLsb4
# Summary of the method: as §1
# AgMyo5 = target: AgMyo5
# Summary of the method: as §1
# AgNbp2 = target: AgNbp2
# Summary of the method: as §1
# AgRvs167 = target: AgRvs167
# Summary of the method: as §1
# AgSho1 = target: AgSho1
# Summary of the method: as §1
# AgSla1-D1-D2 = target: AgSla1-D1-D2
# Summary of the method: as §1
# AgSla1-D3 = target: AgSla1-D3
# Summary of the method: as §1
# CaAbp1-D1 = target: CaAbp1-D1
# Summary of the method: as §1
# CaAbp1-D2 = target: CaAbp1-D2
# Summary of the method: as §1
# CaBbc1 = target: CaBbc1
# Summary of the method: as §1
# CaBem1-D1 = target: CaBem1-D1
# Summary of the method: as §1
# CaBzz1-D1 = target: CaBzz1-D1
# Summary of the method: as §1
# CaBzz1-D2 = target: CaBzz1-D2
# Summary of the method: as §1
# CaCyk3 = target: CaCyk3
# Summary of the method: as §1
# CaFus1 = target: CaFus1
# Summary of the method: as §1
# CaHof1 = target: CaHof1
# Summary of the method: as §1
# CaHse1 = target: CaHse1
# Summary of the method: as §1
# CaLsb1 = target: CaLsb1
# Summary of the method: as §1
# CaLsb4 = target: CaLsb4
# Summary of the method: as §1
# CaMyo5 = target: CaMyo5
# Summary of the method: as §1
# CaNbp2 = target: CaNbp2
# Summary of the method: as §1
# CaRvs167 = target: CaRvs167
# Summary of the method: as §1
# CaRvs167-3 = target: CaRvs167-3
# Summary of the method: as §1
# CaSho1 = target: CaSho1
# Summary of the method: as §1
# CaSla1-D1-D2 = target: CaSla1-D1-D2
# Summary of the method: as §1
# CaSla1-D3 = target: CaSla1-D3
# Summary of the method: as §1
# ScAbp1 = target: ScAbp1
# Summary of the method: as §1
# ScBbc1 = target: ScBbc1
# Summary of the method: as §1
# ScBem1-D1 = target: ScBem1-D1
# Summary of the method: as §1
# ScBzz1-D1 = target: ScBzz1-D1
# Summary of the method: as §1
# ScBzz1-D2 = target: ScBzz1-D2
# Summary of the method: as §1
# ScCyk3 = target: ScCyk3
# Summary of the method: as §1
# ScFus1 = target: ScFus1
# Summary of the method: as §1
# ScHof1 = target: ScHof1
# Summary of the method: as §1
# ScHse1 = target: ScHse1
# Summary of the method: as §1
# ScLsb1 = target: ScLsb1
# Summary of the method: as §1
# ScLsb2 = target: ScLsb2
# Summary of the method: as §1
# ScLsb3 = target: ScLsb3
# Summary of the method: as §1
# ScLsb4 = target: ScLsb4
# Summary of the method: as §1
# ScMyo3 = target: ScMyo3
# Summary of the method: as §1
# ScMyo5 = target: ScMyo5
# Summary of the method: as §1
# ScNbp2 = target: ScNbp2
# Summary of the method: as §1
# ScPex13 = target: ScPex13
# Summary of the method: as §1
# ScRvs167 = target: ScRvs167
# Summary of the method: as §1
# ScSho1 = target: ScSho1
# Summary of the method: as §1
# ScSla1-D1-D2 = target: ScSla1-D1-D2
# Summary of the method: as §1
# ScSla1-D3 = target: ScSla1-D3
# Summary of the method: as §1
# SpAbp1-D1 = target: SpAbp1-D1
# Summary of the method: as §1
# SpBbc1 = target: SpBbc1
# Summary of the method: as §1
# SpBzz1-D1 = target: SpBzz1-D1
# Summary of the method: as §1
# SpBzz1-D2 = target: SpBzz1-D2
# Summary of the method: as §1
# SpCyk3 = target: SpCyk3
# Summary of the method: as §1
# SpHof1 = target: SpHof1
# Summary of the method: as §1
# SpHof1-2 = target: SpHof1-2
# Summary of the method: as §1
# SpHof1-3 = target: SpHof1-3
# Summary of the method: as §1
# SpHse1 = target: SpHse1
# Summary of the method: as §1
# SpLsb1 = target: SpLsb1
# Summary of the method: as §1
# SpLsb4 = target: SpLsb4
# Summary of the method: as §1
# SpMyo1 = target: SpMyo1
# Summary of the method: as §1
# SpNbp2 = target: SpNbp2
# Summary of the method: as §1
# SpPex13 = target: SpPex13
# Summary of the method: as §1
# SpRvs167 = target: SpRvs167
# Summary of the method: as §1
# SpSla1-D1-D2 = target: SpSla1-D1-D2
# Summary of the method: as §1
# SpSla1-D3 = target: SpSla1-D3
# Summary of the method: as §1
binder,measurement,setting,value
AGKRRLPLVRFKASD,SPOT peptide array binding signal intensity,AgAbp1,162
same,SPOT peptide array binding signal intensity,AgBbc1,109
same,SPOT peptide array binding signal intensity,AgBem1-D1,301
same,SPOT peptide array binding signal intensity,AgBzz1-D1,44
same,SPOT peptide array binding signal intensity,AgBzz1-D2,40.5
same,SPOT peptide array binding signal intensity,AgCyk3,5
same,SPOT peptide array binding signal intensity,AgFus1,783
same,SPOT peptide array binding signal intensity,AgHof1,84
same,SPOT peptide array binding signal intensity,AgHse1,1070
same,SPOT peptide array binding signal intensity,AgLsb1,4
same,SPOT peptide array binding signal intensity,AgLsb4,214
same,SPOT peptide array binding signal intensity,AgMyo5,2
same,SPOT peptide array binding signal intensity,AgNbp2,232
same,SPOT peptide array binding signal intensity,AgRvs167,6
same,SPOT peptide array binding signal intensity,AgSho1,218
same,SPOT peptide array binding signal intensity,AgSla1-D1-D2,736
same,SPOT peptide array binding signal intensity,AgSla1-D3,11.8
same,SPOT peptide array binding signal intensity,CaAbp1-D1,1220
same,SPOT peptide array binding signal intensity,CaAbp1-D2,806
same,SPOT peptide array binding signal intensity,CaBbc1,259
same,SPOT peptide array binding signal intensity,CaBem1-D1,80.5
same,SPOT peptide array binding signal intensity,CaBzz1-D1,125
same,SPOT peptide array binding signal intensity,CaBzz1-D2,147
same,SPOT peptide array binding signal intensity,CaCyk3,69
same,SPOT peptide array binding signal intensity,CaFus1,2040
same,SPOT peptide array binding signal intensity,CaHof1,0.75
same,SPOT peptide array binding signal intensity,CaHse1,71.5
same,SPOT peptide array binding signal intensity,CaLsb1,2
same,SPOT peptide array binding signal intensity,CaLsb4,173
same,SPOT peptide array binding signal intensity,CaMyo5,3
same,SPOT peptide array binding signal intensity,CaNbp2,384
same,SPOT peptide array binding signal intensity,CaRvs167,51.3
same,SPOT peptide array binding signal intensity,CaRvs167-3,226
same,SPOT peptide array binding signal intensity,CaSho1,613
same,SPOT peptide array binding signal intensity,CaSla1-D1-D2,162
same,SPOT peptide array binding signal intensity,CaSla1-D3,114
same,SPOT peptide array binding signal intensity,ScAbp1,146
same,SPOT peptide array binding signal intensity,ScBbc1,30.8
same,SPOT peptide array binding signal intensity,ScBem1-D1,68.5
same,SPOT peptide array binding signal intensity,ScBzz1-D1,24
same,SPOT peptide array binding signal intensity,ScBzz1-D2,44
same,SPOT peptide array binding signal intensity,ScCyk3,71
same,SPOT peptide array binding signal intensity,ScFus1,584
same,SPOT peptide array binding signal intensity,ScHof1,5.5
same,SPOT peptide array binding signal intensity,ScHse1,2480
same,SPOT peptide array binding signal intensity,ScLsb1,4.5
same,SPOT peptide array binding signal intensity,ScLsb2,6.5
same,SPOT peptide array binding signal intensity,ScLsb3,478
same,SPOT peptide array binding signal intensity,ScLsb4,25.5
same,SPOT peptide array binding signal intensity,ScMyo3,5
same,SPOT peptide array binding signal intensity,ScMyo5,3
same,SPOT peptide array binding signal intensity,ScNbp2,626
same,SPOT peptide array binding signal intensity,ScPex13,6.75
same,SPOT peptide array binding signal intensity,ScRvs167,364
same,SPOT peptide array binding signal intensity,ScSho1,2030
same,SPOT peptide array binding signal intensity,ScSla1-D1-D2,1180
same,SPOT peptide array binding signal intensity,ScSla1-D3,9.75
same,SPOT peptide array binding signal intensity,SpAbp1-D1,592
same,SPOT peptide array binding signal intensity,SpBbc1,5.25
same,SPOT peptide array binding signal intensity,SpBzz1-D1,180
same,SPOT peptide array binding signal intensity,SpBzz1-D2,1
same,SPOT peptide array binding signal intensity,SpCyk3,67
same,SPOT peptide array binding signal intensity,SpHof1,481
same,SPOT peptide array binding signal intensity,SpHof1-2,99.5
same,SPOT peptide array binding signal intensity,SpHof1-3,412
same,SPOT peptide array binding signal intensity,SpHse1,536
same,SPOT peptide array binding signal intensity,SpLsb1,17
same,SPOT peptide array binding signal intensity,SpLsb4,354
same,SPOT peptide array binding signal intensity,SpMyo1,3.5
same,SPOT peptide array binding signal intensity,SpNbp2,1010
same,SPOT peptide array binding signal intensity,SpPex13,42.5
same,SPOT peptide array binding signal intensity,SpRvs167,248
same,SPOT peptide array binding signal intensity,SpSla1-D1-D2,4
same,SPOT peptide array binding signal intensity,SpSla1-D3,17.5
VGFRLALKFPSRITG,SPOT peptide array binding signal intensity,AgAbp1,156
same,SPOT peptide array binding signal intensity,AgBbc1,89.2
same,SPOT peptide array binding signal intensity,AgBem1-D1,596
same,SPOT peptide array binding signal intensity,AgBzz1-D1,231
same,SPOT peptide array binding signal intensity,AgBzz1-D2,180
same,SPOT peptide array binding signal intensity,AgCyk3,107
same,SPOT peptide array binding signal intensity,AgFus1,3790
same,SPOT peptide array binding signal intensity,AgHof1,137
same,SPOT peptide array binding signal intensity,AgHse1,3050
same,SPOT peptide array binding signal intensity,AgLsb1,17.2
same,SPOT peptide array binding signal intensity,AgLsb4,1990
same,SPOT peptide array binding signal intensity,AgMyo5,9.5
same,SPOT peptide array binding signal intensity,AgNbp2,1370
same,SPOT peptide array binding signal intensity,AgRvs167,55.5
same,SPOT peptide array binding signal intensity,AgSho1,2510
same,SPOT peptide array binding signal intensity,AgSla1-D1-D2,505
same,SPOT peptide array binding signal intensity,AgSla1-D3,31
same,SPOT peptide array binding signal intensity,CaAbp1-D1,766
same,SPOT peptide array binding signal intensity,CaAbp1-D2,1210
same,SPOT peptide array binding signal intensity,CaBbc1,179
same,SPOT peptide array binding signal intensity,CaBem1-D1,147
same,SPOT peptide array binding signal intensity,CaBzz1-D1,976
same,SPOT peptide array binding signal intensity,CaBzz1-D2,473
same,SPOT peptide array binding signal intensity,CaCyk3,118
same,SPOT peptide array binding signal intensity,CaFus1,5990
same,SPOT peptide array binding signal intensity,CaHof1,13.8
same,SPOT peptide array binding signal intensity,CaHse1,966
same,SPOT peptide array binding signal intensity,CaLsb1,25
same,SPOT peptide array binding signal intensity,CaLsb4,716
same,SPOT peptide array binding signal intensity,CaMyo5,105
